Experimental data as given in PubChem BioAssay (NCATS).
Values joined by “and” are separate entries in the source; they are usually repeats but may differ in a detail not shown here. Identical values can stand only once. Inconclusive results are not listed. Entries that show only a call come without a potency. Active and inactive are the calls of the source. The call rests on the fitted dose curve; in most records, active means well fitted inhibition curve with a large enough effect; inconclusive means small, poorly fitted or top-dose-only effect; inactive means flat fitted curve, though single readings scatter.

Tested on: Zika virus NS2B-NS3 protease (linked construct)
Test: Confirmatory screen NINDS AMC qHTS for Zika virus inhibitors (AID 1347152)
Details: Purified linked NS2B-NS3, AMC substrate fluorescence
Outline: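 Linked NS2B-NS3 protease, 1 nM, in 10 mM Tris-HCl pH 8.0, 0.01% Tween 20; compounds preincubated 15 min at room temperature. Nle-KRR-AMC 10 microM (Km 18.3 µM); 15-min fluorescence change (340/450 nm) fitted to 4-parameter Hill.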
Further: nearly all actives have a fitted effect of over 70% in size.
Potency means the concentration at half of the fitted maximal effect.

Row | SMILES | Potency
1 | CS(=O)c1ccc(-c2nc(-c3ccc(F)cc3)c(-c3ccncc3)[nH]2)cc1 (centres undefined) | 24.1 µM (active)
2 | NC(=O)c1ccc2nc(-c3ccc(Oc4ccc(Cl)cc4)cc3)[nH]c2c1 | 34.1 µM (active)
3 | COc1ccc2cc(-c3nc(-c4ccc(S(C)=O)cc4)[nH]c3-c3ccncc3)ccc2c1 (centres undefined) | 17.1 µM (active)
4 | CC1(C)CCC(CN2CCN(c3ccc(C(=O)NS(=O)(=O)c4ccc(NCC5CCOCC5)c([N+](=O)[O-])c4)c(Oc4cnc5[nH]ccc5c4)c3)CC2)=C(c2ccc(Cl)cc2)C1 | 6.07 µM (active) and 10.8 µM (active)
5 | NC(=O)c1cccc2[nH]c(-c3ccc([C@H]4CCCN4)cc3F)nc12 | 27.1 µM (active)

Tested on: Zika virus NS2B-NS3 protease (unlinked complex)
Test: Confirmatory screen GU AMC qHTS for Zika virus inhibitors (AID 1347153);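 further: enzyme at 25 nM with substrate at 10 µM below its Km of 18.3 µM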
Details: Recombinant NS2B-NS3 protease, AMC substrate fluorescence
Outline: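 Fluorescence change (ex 340/em 450 nm) over 15 min, ~20% substrate conversion, normalized to no-inhibitor and no-enzyme controls, then Hill-fitted. Unlinked protease at 25 nM; AMC peptide 10 µM.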

Row | SMILES | Potency
6 | CS(=O)c1ccc(-c2nc(-c3ccc(F)cc3)c(-c3ccncc3)[nH]2)cc1 (centres undefined) | 21.5 µM (active)
7 | COc1ccc2cc(-c3nc(-c4ccc(S(C)=O)cc4)[nH]c3-c3ccncc3)ccc2c1 (centres undefined) | 17.1 µM (active)
8 | Cc1ccn(-c2ccc(-c3ncco3)cc2)c(=O)c1-c1ccc2nc(N)ncc2c1 | 30.4 µM (active)
9 | CC1(C)CCC(CN2CCN(c3ccc(C(=O)NS(=O)(=O)c4ccc(NCC5CCOCC5)c([N+](=O)[O-])c4)c(Oc4cnc5[nH]ccc5c4)c3)CC2)=C(c2ccc(Cl)cc2)C1 | 8.57 µM (active)

Tested on: Zika virus NS2B-NS3 protease
Test: Primary screen GU AMC qHTS for Zika virus inhibitors (AID 1347154)
Details: Zika NS2B-NS3 unlinked protease, AMC fluorogenic substrate; series mostly up to 54.1 µM
Outline: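 Unlinked Zika NS2B hydrophilic domain–NS3 protease complex at 25 nM in 10 mM Tris-HCl pH 8.0, 0.01% Tween 20, with an AMC peptide substrate. Fluorescence change (340/450 nm) over 15 min at room temperature, normalized to controls, fitted to 4-parameter Hill.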

Row | SMILES | Potency
10 | CC[C@]1(O)C[C@@H]2CN(CCc3c([nH]c4ccccc34)[C@@](C(=O)OC)(c3cc4c(cc3OC)N(C=O)[C@@H]3C45CCN4CC=C[C@](CC)([C@H]45)[C@@H](OC(C)=O)[C@]3(O)C(=O)OC)C2)C1 (some centres undefined) | inactive
11 | CS(=O)c1ccc(-c2nc(-c3ccc(F)cc3)c(-c3ccncc3)[nH]2)cc1 (centres undefined) | 26.7 µM (active) and 17.5 µM (active)
12 | Nc1ncnc2c1ncn2[C@@H]1O[C@H](CO)C[C@@H]1O | inactive
13 | NC(CO)(CO)CCc1ccc(Sc2cccc(OCc3ccccc3)c2)cc1Cl | inactive
14 | O=c1cc(-c2cccc3c2Sc2ccccc2S3)oc(N2CCOCC2)c1 | inactive
15 | CC(=O)OC1C(C)OC(Oc2c(-c3ccc(O)cc3)oc3cc(O)cc(O)c3c2=O)C(O)C1OC(C)=O (centres undefined) | inactive
16 | NC[C@@H]1O[C@@H](O[C@H]2[C@@H](O)[C@H](O[C@@H]3[C@@H](O)[C@@H](N)C[C@H](N)[C@H]3O[C@H]3O[C@H](CN)[C@@H](O)[C@@H](O)[C@H]3N)O[C@H]2CO)[C@H](N)[C@@H](O)[C@@H]1O | inactive
17 | CC#CCn1c(N2CCC[C@@H](N)C2)nc2c1c(=O)n(Cc1nc(C)c3ccccc3n1)c(=O)n2C | inactive
18 | Nc1ncnc2ccccc12 | inactive
19 | COC[C@@H](c1ccc(C(F)(F)F)cc1)N1CCN(C2(C)CCN(C(=O)c3c(C)ncnc3C)CC2)C[C@H]1C | inactive
20 | O=C(O)c1cc(O)c2c(c1)C(=O)c1cccc(O)c1C2=O | 24.8 µM (active)
21 | CCOC(CN1C(=O)[C@](CC(=O)Nc2ccc(C)cc2)(NC(=O)Nc2ccc(C)cc2)c2ccccc21)OCC | inactive
22 | NC(=O)c1ccc2nc(-c3ccc(Oc4ccc(Cl)cc4)cc3)[nH]c2c1 | 24.1 µM (active)
23 | CC(=O)Oc1cc2c(s1)CCN(C(C(=O)C1CC1)c1ccccc1F)C2 (centres undefined) | inactive
24 | O=C(CCc1ccc(O)cc1)c1c(O)cc(O)cc1O[C@@H]1O[C@H](CO)[C@H](O)[C@H](O)[C@H]1O | inactive
25 | CC/C(=C(\c1ccccc1)c1ccc(OCCN(C)C)cc1)c1ccccc1 | inactive
26 | COc1ccc2cc(-c3nc(-c4ccc(S(C)=O)cc4)[nH]c3-c3ccncc3)ccc2c1 (centres undefined) | 17.1 µM (active)
27 | Cn1cc(C=C2C(=O)Nc3cccnc32)c2ccccc21 | inactive
28 | O=C(N[C@@H](c1ccccc1)[C@@H]1CCCCN1)c1cccc(C(F)(F)F)c1Cl | inactive
29 | COc1ccc(-n2c(C)c([N+](=O)[O-])c3ccc(O)cc32)cc1 | inactive
30 | CN(C)CCC=C1c2ccccc2COc2ccc(CC(=O)O)cc21 | inactive
31 | CC(C(=O)O)c1ccc(-c2ccccc2)c(F)c1 (centres undefined) | inactive
32 | Cc1[nH]c(C=C2C(=O)Nc3ccc(S(=O)(=O)Cc4c(Cl)cccc4Cl)cc32)c(C)c1C(=O)N1CCC[C@H]1CN1CCCC1 | inactive
33 | CC(C)(C(=O)NCC(F)(F)C(F)(F)F)C(=O)N[C@@H]1C(=O)Nc2ccccc2-c2ccccc21 | inactive
34 | CCCCCNC(=O)N1CCC(CN(Cc2ccc(Cl)cc2)Cc2ccc([N+](=O)[O-])s2)C1 (centres undefined) | inactive
